A number with no mark means an inactive call.

Chain of UniProt P67809 (P67809 whole entry): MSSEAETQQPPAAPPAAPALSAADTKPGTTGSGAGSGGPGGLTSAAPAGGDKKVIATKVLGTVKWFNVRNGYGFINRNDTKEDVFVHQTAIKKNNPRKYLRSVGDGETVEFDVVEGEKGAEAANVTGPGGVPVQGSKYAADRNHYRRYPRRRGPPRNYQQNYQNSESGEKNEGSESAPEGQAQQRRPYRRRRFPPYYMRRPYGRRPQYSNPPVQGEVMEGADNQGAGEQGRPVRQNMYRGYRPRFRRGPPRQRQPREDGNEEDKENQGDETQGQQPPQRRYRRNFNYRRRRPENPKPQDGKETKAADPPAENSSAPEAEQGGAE
Chain of UniProt P14735 (P14735 whole entry): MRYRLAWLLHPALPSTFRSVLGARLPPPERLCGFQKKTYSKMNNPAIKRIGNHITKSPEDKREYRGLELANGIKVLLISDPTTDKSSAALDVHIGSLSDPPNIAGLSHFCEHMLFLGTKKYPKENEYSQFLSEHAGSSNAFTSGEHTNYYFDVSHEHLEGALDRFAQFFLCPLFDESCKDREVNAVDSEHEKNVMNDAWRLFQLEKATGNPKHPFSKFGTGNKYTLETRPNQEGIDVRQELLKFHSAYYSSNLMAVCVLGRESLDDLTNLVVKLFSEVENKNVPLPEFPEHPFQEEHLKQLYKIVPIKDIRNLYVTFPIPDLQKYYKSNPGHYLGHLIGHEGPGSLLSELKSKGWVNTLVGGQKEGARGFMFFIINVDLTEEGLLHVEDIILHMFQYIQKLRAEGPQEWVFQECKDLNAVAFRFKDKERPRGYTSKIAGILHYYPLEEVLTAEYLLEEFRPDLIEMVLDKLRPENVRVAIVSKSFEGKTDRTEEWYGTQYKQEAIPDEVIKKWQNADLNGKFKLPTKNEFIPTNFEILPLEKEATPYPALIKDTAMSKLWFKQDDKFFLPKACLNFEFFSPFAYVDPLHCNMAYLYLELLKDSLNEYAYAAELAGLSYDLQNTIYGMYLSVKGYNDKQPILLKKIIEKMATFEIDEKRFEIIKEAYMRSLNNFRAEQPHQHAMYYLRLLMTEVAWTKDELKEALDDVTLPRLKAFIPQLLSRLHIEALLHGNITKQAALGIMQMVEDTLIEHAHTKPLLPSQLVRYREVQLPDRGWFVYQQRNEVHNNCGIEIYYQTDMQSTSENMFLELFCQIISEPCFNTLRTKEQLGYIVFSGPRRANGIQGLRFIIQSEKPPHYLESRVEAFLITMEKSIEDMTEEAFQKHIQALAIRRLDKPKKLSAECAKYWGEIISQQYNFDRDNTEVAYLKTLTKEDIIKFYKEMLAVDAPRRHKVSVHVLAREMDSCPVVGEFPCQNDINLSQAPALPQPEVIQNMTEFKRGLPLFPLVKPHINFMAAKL
Chain of UniProt Q96F81 (Q96F81 whole entry): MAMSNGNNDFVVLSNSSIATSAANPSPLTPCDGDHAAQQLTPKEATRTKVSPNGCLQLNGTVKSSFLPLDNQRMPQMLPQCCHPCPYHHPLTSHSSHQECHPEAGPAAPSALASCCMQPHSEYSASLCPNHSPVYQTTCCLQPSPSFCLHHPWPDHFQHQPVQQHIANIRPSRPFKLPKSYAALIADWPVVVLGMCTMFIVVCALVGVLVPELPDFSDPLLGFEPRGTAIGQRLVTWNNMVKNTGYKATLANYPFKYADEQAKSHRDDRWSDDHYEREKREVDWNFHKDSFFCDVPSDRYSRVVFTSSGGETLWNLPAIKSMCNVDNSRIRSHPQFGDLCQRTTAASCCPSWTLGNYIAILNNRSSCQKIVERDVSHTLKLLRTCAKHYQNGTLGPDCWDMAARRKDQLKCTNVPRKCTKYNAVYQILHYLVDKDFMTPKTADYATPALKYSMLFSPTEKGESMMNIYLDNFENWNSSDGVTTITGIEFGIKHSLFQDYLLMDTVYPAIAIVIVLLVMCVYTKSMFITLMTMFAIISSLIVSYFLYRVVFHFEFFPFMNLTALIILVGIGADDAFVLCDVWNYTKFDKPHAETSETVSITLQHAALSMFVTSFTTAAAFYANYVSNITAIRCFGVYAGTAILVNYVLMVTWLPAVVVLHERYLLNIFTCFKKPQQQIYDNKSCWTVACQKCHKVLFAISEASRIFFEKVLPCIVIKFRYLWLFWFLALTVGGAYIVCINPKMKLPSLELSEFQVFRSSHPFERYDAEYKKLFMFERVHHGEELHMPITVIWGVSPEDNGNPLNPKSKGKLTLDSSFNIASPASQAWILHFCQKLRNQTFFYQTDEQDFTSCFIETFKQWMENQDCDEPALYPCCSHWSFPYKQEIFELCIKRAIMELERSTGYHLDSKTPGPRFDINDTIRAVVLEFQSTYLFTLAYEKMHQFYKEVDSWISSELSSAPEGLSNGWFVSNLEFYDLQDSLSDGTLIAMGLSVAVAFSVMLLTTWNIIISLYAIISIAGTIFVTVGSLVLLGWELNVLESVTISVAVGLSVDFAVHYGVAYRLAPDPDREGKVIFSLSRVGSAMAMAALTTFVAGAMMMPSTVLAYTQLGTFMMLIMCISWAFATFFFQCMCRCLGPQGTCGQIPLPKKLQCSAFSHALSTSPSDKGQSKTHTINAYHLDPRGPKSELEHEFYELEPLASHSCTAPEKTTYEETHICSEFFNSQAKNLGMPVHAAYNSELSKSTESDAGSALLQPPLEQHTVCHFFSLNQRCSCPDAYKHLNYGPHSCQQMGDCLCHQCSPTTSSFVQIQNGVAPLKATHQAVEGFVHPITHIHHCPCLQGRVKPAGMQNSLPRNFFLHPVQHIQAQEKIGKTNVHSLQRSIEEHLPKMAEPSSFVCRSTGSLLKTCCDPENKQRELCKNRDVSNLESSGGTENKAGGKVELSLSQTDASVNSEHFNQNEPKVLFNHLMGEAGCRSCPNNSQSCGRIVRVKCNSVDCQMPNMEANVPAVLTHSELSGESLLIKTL
Chain of UniProt Q13467 (Q13467 whole entry): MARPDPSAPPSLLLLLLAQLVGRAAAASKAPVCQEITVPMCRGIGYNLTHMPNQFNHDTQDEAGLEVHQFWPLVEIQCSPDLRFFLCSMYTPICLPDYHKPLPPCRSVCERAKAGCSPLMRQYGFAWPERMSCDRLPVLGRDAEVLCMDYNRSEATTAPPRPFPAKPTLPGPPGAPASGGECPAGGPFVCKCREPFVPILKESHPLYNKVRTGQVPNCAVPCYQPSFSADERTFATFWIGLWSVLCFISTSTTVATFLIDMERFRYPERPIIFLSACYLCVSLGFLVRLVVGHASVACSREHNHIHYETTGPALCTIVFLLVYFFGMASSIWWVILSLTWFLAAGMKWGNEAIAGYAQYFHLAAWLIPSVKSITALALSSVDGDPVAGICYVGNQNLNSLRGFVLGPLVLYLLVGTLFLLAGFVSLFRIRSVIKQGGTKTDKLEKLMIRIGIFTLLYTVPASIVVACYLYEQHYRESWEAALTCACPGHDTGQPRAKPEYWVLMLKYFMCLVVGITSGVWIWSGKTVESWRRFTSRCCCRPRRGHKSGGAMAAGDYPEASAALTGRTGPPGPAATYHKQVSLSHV
Chain of UniProt P26447 (P26447 whole entry, looked up): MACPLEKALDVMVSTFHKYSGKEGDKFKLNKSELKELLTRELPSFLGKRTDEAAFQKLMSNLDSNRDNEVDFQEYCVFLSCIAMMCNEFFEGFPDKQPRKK

Compound in this assay: C#CCNC(=O)CCSSCCC(=O)NCCc1ccc(C=O)c(C=O)c1
Nature of the assay: lysine labeling ratio R10:1 (500 µM / 50 µM probe), SILAC-ABPP in living cells; higher = lower intrinsic lysine reactivity toward the probe, active = 2 or less. To be noted: HeLa; probe concentrations 500 vs 50 µM. A digest of the protocol: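 Each lysine carries an R value: the filtered median of MS1 peptide ratios of high probe to low probe, with the median then taken over forward and reverse replicates. These came from living SILAC light and heavy HeLa cells in PBS at room temperature labelled with an alkyne-tagged, disulfide-linked lysine probe at 500 µM or 50 µM, in forward and reverse swaps. The lysates were mixed, clicked to biotin-azide, trypsin-digested, captured on neutravidin, released by DTT, alkylated and run by LC-MS/MS on a TIMS-TOF Pro. The highest value allowed is 20.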
Consider “RPL5 (lysine site: K178) (UniProt P46777)”, for which the “lysine labeling ratio R10:1” value was 4.17.
Take “YBX1 (lysine site: K264) (UniProt P67809)”: the “lysine labeling ratio R10:1” value was 4.18.
Turning to “IDE (lysine site: K364) (UniProt P14735)”, the “lysine labeling ratio R10:1” value was 2.3.
Turning to “S100A4 (lysine site: K48) (UniProt P26447)”, the “lysine labeling ratio R10:1” value was 5.05.
Take “FZD5 (lysine site: K113) (UniProt Q13467)”: the “lysine labeling ratio R10:1” value was 1.57 (active).
The result for “DISP1 (lysine site: K369) (UniProt Q96F81)” reads 1.37 (active).

The record behind these values is the supplement of paper PMC11001985.
